This passage reports z-score results from PubChem BioAssay AID1508600 (Functional Genomics Laboratory (NCATS/FGL), 2020).

Hit rate of the full screen: of about 53,000 sequences, about 3,700 (7%) were called active.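 Rule for the calls: active = gene knockdowns whose robust z-score for IL-1 alpha signal is at least 2 or at most -2, so actives lie on both sides; inactive = the rest.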 Only a selection was taken, and actives are over-represented in it overall.

This test is described as follows: Components of the Cytosolic LPS Sensing Pathway: Gene Identification via Genome-wide siRNA Screen.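 Note: robust z of the log signal after scaling to non-targeting control siRNA wells of the plate.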 The conditions noted are these: RAW264.7 macrophages, IL-1a HTRF, actives lie on both sides, screened at 100 nM (by protocol), cells primed 5 h with Pam3CSK4 first. Summed up: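 Cells (RAW264.7, 1×10^4 per well) were transfected with siRNA at 100 nM and cultured 48h at 37 degrees C. Pam3CSK4 was added for 5 hours; LipidA transfection followed for 24 hour. IL-1a was then measured by HTRF.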
For orientation: In TR-FRET formats the signal depends on donor and acceptor labels being close together.
In the case of CGUCACUGAUGUGGCUUUUTT against Plpp6, the z-score is 0.755 (inactive). As for GCUGAGUUCAUUGCAAUGCTT against Cyp4a12b, the z-score is 0.274 (inactive). The figure for GGGCUAAGGACAGAAUUACTT against Tusc2 is -0.0196 (inactive); for CCAGAGAGAUACCUGAUCUTT against Tas2r113 it is -0.993 (inactive). As to CCAAGUGGGAUUUGCCAACTT against Ifi47, the z-score was -1.68 (inactive).

Consider GGAGGAUCCUGCUAUUCCATT against 4930583K01Rik, for which the z-score was -2.24 (active). As for GGGUGGACUGAAUGCUGAUTT against Qtrt1, the z-score was 0.665 (inactive). Consider CCUGGCAGUAAUCACCAUUTT against Olfr1158, for which the z-score is -0.117 (inactive). The figure for GGUGAUUUGCUCAAUCCAATT against Phox2a is 0.611 (inactive).

Consider GCAAGAGCUGAGUACUCUGTT against Ahsp, for which the z-score is -0.522 (inactive). Take GCCAUGUGAGACUCUUAUATT against Slc2a9: the z-score was 0.62 (inactive).

For GGAGUACUGGGCAUAUAAATT against Slc29a3, the z-score was -0.324 (inactive). The figure for “GGACCACUUUUUCAGACUCTT against Ralgapa1” is 0.945 (inactive); for GGAAAGAUCUACGAGAUCUTT against Unc5a it is 1.04 (inactive); for GGUGAAAACGUGGUUCCAGTT against Bsx it is -0.0072 (inactive). As for CGGUAUUUGUCUGUAUCCUTT against Npc2, the z-score is -1.71 (inactive). As for CCAAAACAACCACAAGUAGTT against Zfp385c, the z-score is -2.96 (active).

With GCAUUAAGCAAUGGCAUCATT against Cbfa2t2, the z-score is 0.21 (inactive). Then CGAUUCAUUCAGUUUGUAATT against Terb1, with -0.631 (inactive); and CCUUCUAAGAGAAAAACGUTT against Eps15, with 0.198 (inactive); and CCCUGUCUUUCCUAGGCCATT against Mcat, with -3.3 (active). For CCAGAAGUUAGAACAGUUCTT against Rp9, the z-score was 1.49 (inactive). As for “GGAAAGGAAUCCAAAAAUCTT against Lias”, the z-score was -0.42 (inactive). As for CCGAUCACUCAUGGUUGACTT against Sra1, the z-score was 0.565 (inactive).

Consider GGAGAGAAAAAGUAAUAUCTT against Fgf1, for which the z-score was 0.843 (inactive). The figure for GGACUCAACUGCACUGUUGTT against Izumo4 is -2.37 (active). The figure for CCGUGAAAAUCAGUAAUUATT against Cacybp is -0.546 (inactive); for GCUACUCCCUGCAUAUUAGTT against Slamf9 it is -1.48 (inactive).

As to “GGUUAAAUGCCCGCCAACATT against Eif2ak4”, the z-score is -0.876 (inactive). In the case of GAAGAUUGGAUUUAAAGCCTT against Olfr667, the z-score was -0.891 (inactive). GCCUGUCUCCUCAAUGCUUTT against Gm9903: the z-score is -0.319 (inactive). Turning to GGGCUCUUUAGUACUAGAATT against Spn, the z-score is -0.612 (inactive). Consider GCCUCCUACUGGUUCCAAATT against Commd7, for which the z-score was 2.05 (active). The figure for GCACCAAAAUACACGAAAGTT against Ptpdc1 is -1.11 (inactive). The figure for GGAGCACAUCUUUUCUGCCTT against Mixl1 is -1.22 (inactive); for GCCAACAGUACUUUGUUAATT against Chordc1 it is 0.589 (inactive); for GGUCAUUCUAAUGACAAUCTT against Atg14 it is -0.014 (inactive).

Consider GGGAAUGAAAAGUCAAAAGTT against Stard7, for which the z-score is -0.047 (inactive). Turning to GGAUGGGAAGACUACCCGATT against Camta2, the z-score was -2.62 (active). The figure for GGUUUAGCUGCAUUAAAAGTT against Lrrc27 is 0.956 (inactive); for GGAACCUACUUGUUACCUUTT against Nlrp5 it is 0.731 (inactive).

As to GCAACACGGCGGAAUAAAGTT against Washc1, the z-score is -0.336 (inactive).

GGAGAAAUUUAAGAAGAGUTT against Xrcc5: the z-score is 0.674 (inactive). In the case of GGCAUCAUAAAGCCAGGCATT against Sybu, the z-score was -2.42 (active). In the case of GGCUACAGAAGCUACUAAATT against Akr1c6, the z-score was 1.23 (inactive). The figure for GCGAUUUAUUGCCAAGCCCTT against Cers5 is 0.596 (inactive).

For the sequence GGAACACAAUGGGACGAGUTT against Ccl11, the z-score is -1.12 (inactive).

As to GGAUUAAUGUUUCCUGACUTT against Mturn, the z-score was 0.704 (inactive). The figure for GGAUAGAGACUGCUGGGUUTT against Zfp579 is 0.248 (inactive). As for GGGAAGUUUGGUUCUUUGGTT against Msn, the z-score is 0.749 (inactive). Turning to GGGAAAAAUGGUCAGAUUATT against Colgalt2, the z-score is -1.08 (inactive). As to GGAACUUCGUCAGUACAUUTT against Setdb1, the z-score was 5.77 (active). With GGGAGAACACAUCUACUGATT against Slamf6, the z-score was -1.17 (inactive). In the case of CGGUGCUUGCUUCUAUGUGTT against Olfr642, the z-score is 0.201 (inactive). The figure for “GGAGAAAUAACUGAAAUUCTT against Klhl13” is -0.816 (inactive); for GGCAAAGUAUAAAGAAGUATT against Gkap1 it is 2.23 (active); for GGUGCGAAGGAAAUUGCACTT against Mrps26 it is 1 (inactive). For the sequence GGACAGAAAGGUACCCUUATT against Slc30a5, the z-score is 0.461 (inactive). On to GCGAGGUGAAAAGCUUCUGTT against Sobp, for which the z-score is -0.433 (inactive).

As to GGGACUAUGACAAAACAGCTT against Atad2, the z-score is 0.0122 (inactive).

Turning to GGGAUGUUUAGGUCACCUUTT against 4933434M16Rik, the z-score is -2.35 (active). Consider GGCUCUUGCUUUAGUAUUCTT against Ly9, for which the z-score is 0.99 (inactive). The figure for CCACAACUAUGAGUCUAUUTT against Ech1 is 2.05 (active).

Take CCAGCAGUAAACUGGAAAUTT against Arhgap25: the z-score was -1.53 (inactive). Take GGGAAGGCUGAAUGACUGCTT against Vamp5: the z-score is 0.257 (inactive). For the sequence “GGCUGUGAAAAAACUAGAATT against Serpina1e”, the z-score was -0.359 (inactive). As for GCACCAUGAAUUCUAUUGCTT against Kcnmb1, the z-score is -0.24 (inactive). For GCCAACGCACAUAAUAAAGTT against Ndufa13, the z-score was 0.245 (inactive).
